# In PubChem BioAssay AID1490 (National Center for Advancing Translational Sciences (NCATS), 2009):
# “And” between values parts separate entries of the source, which are not always exact repeats. Equal entries are not always repeated. In all, about 310,000 compounds went through this assay and about 11,000 (3.5%) were called active. About 4% were inconclusive and are not listed. Shown is part of a subset that was picked to be rich in actives. Values without a mark were called inactive. The call rests on the fitted dose curve; in most records, active means well fitted inhibition curve with a large enough effect; inconclusive means small, poorly fitted or top-dose-only effect, or another doubt; inactive means no such curve, though single readings can be large or run the other way.
# Molecular target: 4'-phosphopantetheinyl transferase ffp (Bacillus subtilis) (UniProt Q9F4F7)
# Test: qHTS Assay for Inhibitors of Bacillus subtilis Sfp phosphopantetheinyl transferase (PPTase);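 further: the enzyme is Sfp with the accession as filed and its product quenches rhodamine fluorescence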;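 on largest response in the series, negative = inhibition: 0% = enzyme reaction without inhibitor and -100% = no enzyme wells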
# Conditions: Biochemical Sfp PPTase activity
# Text: Assay Submitter: Michael Burkart, University of California, San Diego
# Screening Center PI: Austin, C.P.
# Screening Center: NIH Chemical Genomics Center [NCGC]
# The covalent attachment of a phosphopantetheinyl (4'-PP) arm to a variety of synthases and other proteins is a key posttranslational protein modification. The 4'-PP is installed on the proteins post-translationally from coenzyme A (CoA) on a conserved serine residue by action of phosphopantetheinyl transferase (PPTase) enzymes. Phosphopantetheinylation is essential for synthase activity, and removal of the PPTase gene precludes natural product synthesis in microorganisms, or in the case of fatty acid biosynthesis, renders the organism unviable. PPTase enzymes belong to a distinct structural superfamily. Within bacteria, these enzymes are grouped into two classes based upon primary structure, the AcpS-Type and Sfp-Type PPTases.
# Sfp-type PPTases, corresponding to an activator of surfactin production in Bacillus subtilis, are responsible for modifying type I polyketide and nonribosomal peptide synthases of prokaryotes. Sfp-type PPTases are responsible for the activation of a variety of pathogen-associated virulence factors. Among these compounds are toxins such as mycolactone from Mycobacterium ulcerans, siderophores such as vibriobactin from Vibrio cholerae or mycobactin from Mycobacterium tuberculosis, as well as the mycolic acids which form the waxy cell wall of Mycobacteria. The biosyntheses of these natural products are considered attractive targets for drug design.
# In search of small molecule Sfp-PPTase inhibitors, a fluorescence quenching assay was developed for detection of Bacillus subtilis Sfp-PPTase enzymatic activity in a miniaturized high-throughput format. The consensus ybbr acceptor peptide […] was N-terminally labeled with Black Hole Quencher-2 (BHQ-2) and used in combination with rhodamine-labeled coenzyme A as a co-substrate.
# Inhibition of Sfp-PPTase was detected by recording the fluorescence intensity change over a 30-minute reaction period at a 525 nm excitation and 598 nm emission. Reagents were supplied by Michael Burkart and Timothy Foley, University of California at San Diego.
# This BioAssay deposition is for validation of the developed Sfp-PPtase assay.
# Assay Buffer: 50 mM Hepes-Na pH 7.6, 10 mM MgCl2, 0.01% Nonidet P-40, and 0.01% BSA.
# 3 uL of Sfp-PPTase enzyme (final concentration 15 nM) and 1 uL of substrate mixture (final concentration for rhodamine-CoA and BHQ-2-YbbR 5 uM and 12.5 uM, respectively) dispensed in columns 1, 2, 5 - 48. Columns 1 and 2 used to generate neutral control (uninhibited reaction)
# Three uL of reagents, consisting of buffer (in columns 3 and 4 as negative control) and Sfp-PPTase (in columns 1, 2, 5 - 48) were dispensed into 1,536-well Greiner black solid bottom plate. Compounds (23 nL) were transferred via Kalypsys pintool equipped with 1,536-pin array. The plate was incubated for 15 min at room temperature, followed by the addition of 1 uL substrate to start the reaction. The plate was then centrifuged at 1000 rpm for 15 seconds, and the fluorescence intensity recorded on a ViewLux High-throughput CCD imager (Perkin-Elmer) using standard BODIPY optics (525 nm excitation and 598 nm emission). The plate was then incubated for 30 minutes, and a second read on the ViewLux was performed. The fluorescence intensity difference over the 30-minute period was used to calculate the respective reaction rate for each well.
# Potency means the concentration at half of the fitted maximal effect.
SMILES,Potency,"largest response in the series, negative = inhibition"
CC(=O)c1c(O)c(C)c(O)c(Cc2c(O)c3c(c(C(=O)/C=C\c4ccccc4)c2O)OC(C)(C)C=C3)c1O,–,-29.6%
CC(=O)OC1C2CCC3C1(CC(O)[C@@]1(O)[C@@H](CC(O)C1(C)C)[C@]3(C)O)C[C@@]2(C)O (some centres not stated),–,6.04%
CN1CCN(C(=O)O[C@@H]2c3nccnc3C(=O)N2c2ccc(Cl)cn2)CC1,–,-8.07%
O=c1c2ccccc2nc(/C=C/c2ccco2)n1-c1ccccc1O,10 µM (active),–
Cc1cccc([C@H](C)c2cnc[nH]2)c1C,–,9.27%
C[C@]12O[C@H](C[C@@]1(O)C(=O)O)n1c3ccccc3c3c4c(c5c6ccccc6n2c5c31)CNC4=O,–,-2.27%
O=C(O)c1ccccc1NC(=O)C1C2CCC(O2)C1C(=O)O (configuration not stated),–,2.88%
C/C(=C\C=C/[C@@H](C)C(=O)O)[C@H]1CN[C@H](C(=O)O)[C@@H]1CC(=O)O,63.1 µM (active),–
N[C@H](C(=O)O)c1cc(=O)[nH]o1,–,2.79%
O=c1oc2ccccc2c(O)c1C(c1ccccc1O)c1c(O)c2ccccc2oc1=O,–,9.81%
CC(C)c1ccc(O)c(CN2CCN(c3ccccc3)CC2)c1,–,7.52%
O=c1c2ccccc2nc(-c2ccco2)n1-c1ccc(Br)cn1,–,-3.04%
CC12CN3CC(C)(CN(C1)C3c1cccs1)C2 (configuration not stated),–,10.2%
C[C@@H]1C[C@H]2CC[C@H](O2)[C@H](C)C(=O)O[C@@H](C)C[C@@H]2CC[C@@H](O2)[C@@H](C)C(=O)O[C@H](C)C[C@H]2CC[C@H](O2)[C@H](C)C(=O)O[C@@H](C)C[C@@H]2CC[C@@H](O2)[C@@H](C)C(=O)O1,–,6.1%
O=c1[nH]c(O)c(C=Nc2cc(F)cc(F)c2)c(=O)[nH]1,–,-4.22%
CN1C2CC3CC1C(O3)C2O (configuration not stated),–,-0.102%
CC(C)(c1ccc(OC[C@@H]2CO2)cc1)c1ccc(OC[C@H]2CO2)cc1,–,-26.3%
COC(=O)N(c1ccc(OC)cc1)P1(=S)OCCC(C)O1 (configuration not stated),12.6 µM (active),–
Fc1ccc(C(OCCN2CCN(C/C=C\c3ccccc3)CC2)c2ccc(F)cc2)cc1,89.1 µM (active),–
CC(=O)[O][Sn]([c]1ccccc1)([c]1ccccc1)[c]1ccccc1,1.41 µM (active),–
COc1ccc(C2N3CC(C)(C)CN23)cc1 (configuration not stated),–,0.855%
COP(=O)(NS(=O)(=O)c1ccccc1)OC,–,17.4%
Cc1cc(C)cc(NC(=S)NC2CC3CCCC(C2)N3Cc2cccs2)c1 (configuration not stated),–,14.7%
CN1CCC(N(C)Cc2cccnc2)CC1,89.1 µM (active),–
c1ccc2c(c1)[I+]c1ccccc1-2,–,-15.8% and 9.27%
COc1cccc(-c2nc3ccc(N4CCN(C)CC4)cc3[nH]2)c1,–,-7.35%
CCC(=O)CC(c1ccc([N+](=O)[O-])cc1)c1c(O)c2ccccc2oc1=O (configuration not stated),–,6.92%
